From PubChem
KB-V1 MDR tox – KB-V1 MDR subline cytotoxicity; Potency, µM (titrated, usually from 46.1 µM), hits mostly cytotoxic; KB-V1 MDR cells viability, CellTiter-Glo, 72 h; 400,000 compounds, 3.4% hits; AID 1347076; note: % is set by controls: 0 for no effect and ±100 for the full control effect; nearly all actives have a fitted effect of over 60% in size
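Potencies derive from concentration-effect curves fitted to normalized luminescence (CellTiter-Glo) of KB-V1 cells treated for 72 h at 37 degrees C in phenol-red-free DMEM containing 10% FBS.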
KB-3-1 cytotox – KB-3-1 parental cell cytotoxicity; AID 1347075; KB-3-1 viability, CellTiter-Glo ATP luminescence, 72 h; Potency, µM (titrated, usually from 46.1 µM), most hits filed as cytotoxic; 400,000 compounds, 1.4% hits; note: % is set by controls: 0 for no effect and ±100 for the full control effect; nearly all actives have a fitted effect of over 60% in size
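72 h, 37 °C compound treatment of KB-3-1 parental cells; CellTiter-Glo added, 10 min, luminescence read. Data corrected against DMSO-only plates and normalized before curve fitting.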
MCF10A rereplic – inducers of DNA re-replication in MCF 10A breast cells | AID 624296 | 350,000 compounds, 2.9% hits | Potency, µM (doses to about 46.1 µM), for the others: at the highest dose activity, positive = re-replication, usual class: activators | MCF 10A DNA re-replication, Hoechst nuclear intensity, 48 h; note: % of control where 0% means no effect; nearly all actives have a fitted effect of over 50% in size
ELG1 DNA repair – inhibitors of ELG1-dependent DNA repair in HEK293T cells. HEK293T ELG1-luciferase reporter, luminescence, 16 h; DNA damage induced by 5-fluorouridine. 330,000 compounds, 2.3% hits. Potency, µM (doses to about 46.1 µM), for the others: top-dose activity change, negative = inhibition, usual class: inhibitors. AID 504467; note: % is set by controls: 0 for no effect and ±100 for the full control effect; nearly all actives have a fitted effect of over 55% in size
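Reporter activity after DNA damage by 5-fluorouridine is monitored. Compound-treated cells incubate 16 hr at 37 °C, then ONE-Glo is added for 30 min before luminescence reading.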
SW480 rerep – DNA re-replication induction in SW480 cells | SW480 DNA re-replication, Hoechst DNA content imaging, 48 h | Potency, µM (top dose mostly 46.1 µM), inactives show top-dose re-replication activation, usual class: activators | 340,000 compounds, 1.8% hits; note: % of control where 0% means no effect; nearly all actives have a fitted effect of over 55% in size
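250 cells/well; 23 nL cpd via pin tool; 48 hr, 37 C, 5% CO2; Hoechst 40 min; imager read of total nuclear intensity, ex 405/em 500-530 nm.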
Numbers without * were called inactive; i = inactive; ? = inconclusive; nt = not tested or not shown; ! = not confirmed by another sample; [ ] = remark or other dose. Only some compounds are listed: those with a hit (about 8.1% of all), similar ones and a draw of the others. Calls come from the whole dose curve; as a rule, active = well fitted curve in the direction sought with a large enough effect; inconclusive = small, poorly fitted or top-dose-only effect, or another doubt; inactive = no such curve, though single readings can be large; an effect the other way counts as inactive or inconclusive. Potency is the fitted concentration of half-maximal effect.

SMILES	KB-V1 MDR tox	KB-3-1 cytotox	MCF10A rereplic	ELG1 DNA repair	SW480 rerep
CCCn1c(SCC(=O)NC2CCCC2)nc2c1c(=O)n(C)c(=O)n2C	i	i	-3.4%	4.2%	1.4%
c1ccc(CCNc2ccc3ncc(-c4cccc5ccccc45)n3n2)nc1	13µM*	i	nt	nt	nt
Nc1cc(N2CCOCC2)c(Cl)cc1[N+](=O)[O-]	6.51µM*	i	1.2%	-9.0%	1.8%
NC(=O)C1CCN(C(=O)COc2ccc3c(c2)oc(=O)c2ccccc23)CC1	i	i	-26.0%	1.9%	-20.2%
O=C(c1ccccc1)N1CCN(Cc2ccccc2C(F)(F)F)CC1	?	i	14.6%	-12.1%	1.2%
O=S1(=O)C=C(Sc2nc3ccccc3s2)c2ccccc21	?	2.31µM*	2.91µM*	?	?
C[C@@H](CN=[N+]=[N-])CN1CC[C@H](O)CCC1=O	i	i	-6.8%	-4.1%	-25.0%
S=c1[nH]nc(-c2ccc3ccccc3n2)n1-c1cc(Cl)cc(Cl)c1	16.4µM*	i	20.0%	-1.9%	-0.9%
CCOC(=O)c1cc(C#N)c(Oc2ccccc2)nc1-c1ccccc1	?	i	19.6%	-8.4%	-1.1%
COCCNC(=O)CSc1nc2cc(OC)c(OC)cc2c(=O)n1Cc1ccc(OC)cc1	2.59µM*	i	14.0%	?	7.5%
O=C(Nc1ccc(F)cc1F)c1ccc2ncsc2c1	i	i	-2.0%	?	-6.6%
COc1ccc(OC)c(CCNC(=O)CS(=O)(=O)Cc2nc(-c3cccc(Cl)c3)oc2C)c1	i	?	nt	nt	nt
CN(C)S(=O)(=O)c1cccc(-c2cn3cc(Cl)ccc3n2)c1	16.4µM*	i	-5.5%	-16.2%	-1.8%
O=C(COc1ccc(Cl)cc1)N(Cc1ccco1)c1ccccn1	i	i	nt	nt	nt
Cn1cnnc1SCC(=O)Nc1cccc(C(=O)O)c1	i	i	-0.6%	0.0%	-17.1%
CC(C)Cc1cc(C(=O)NCc2cccnc2)no1	i	i	-0.3%	?	-8.2%
CC(=O)n1cc(N(C(=O)CCl)c2ccccc2)c2ccccc21	?	?	16.4µM*	?	1.64µM*
CCOC(=O)N=Nc1c2ccccc2c2nc3no[nH]c3nc12	2.91µM*	1.46µM*	?	1.46µM*	?
CCCCC(=O)NC(c1ccccc1OC)c1ccc2cccnc2c1O (stereo unspecified)	?	6.51µM*	26.2%	?	0.731µM*
Cc1ccc2c(c1)NCC(C(=O)NCc1ccccc1)O2 (stereo unspecified)	i	i	10.7%	20.1%	-17.8%
O=c1cc(O)c2sc(Nc3ccc(F)c(Cl)c3)nc2[nH]1	i	20.6µM*	18.0%	1.5%	0.5%
CCC(C)(C)n1nnnc1C(c1ccc(C)cc1)N1CCCC1 (stereo unspecified)	?	i	?	5.3%	23.1µM*
CCC[n+]1c2ccccc2cc2ccccc21	20.6µM*	?	13µM*	23.1µM*	11.6µM*
CCOC(=O)c1c(NC(=O)COc2cccc3c2CCN(C)C3=O)sc2c1CCC2	?	i	?	18.4µM*	-4.3%
Cc1ccc(CN2C(=O)C3CCCN3c3ccc(S(=O)(=O)N4CCOCC4)cc32)cc1 (stereo unspecified)	nt	nt	nt	5.7%	nt
SMILES	KB-V1 MDR tox	KB-3-1 cytotox	MCF10A rereplic	ELG1 DNA repair	SW480 rerep
CS(=O)(=O)N(Cc1ccc(Cl)cc1)c1ccc(C(=O)NCC2CCCO2)cc1 (stereo unspecified)	i	i	-16.6%	8.8%	-15.3%
CC(C)(C)OC(=O)N1CCN(Cc2ccc(F)c(B(O)O)c2)CC1	i	i	-0.9%	nt	-0.3%
O=C(N/N=C/C(Br)=C/c1ccccc1)c1cc(-c2ccco2)[nH]n1	?	?	7.31µM*	-7.7%	18.8%
CCCCNc1c(-c2ccc(SC(C)CC)cc2)nc2ccccn12 (stereo unspecified)	13µM*!	18.4µM*!	?	?	?
CCc1ccc(C(=O)COC(=O)c2cc([N+](=O)[O-])ccc2NCCO)cc1	?	i	12.2%	14.6µM*	2.8%
O=C(COC(=O)c1cccc(S(=O)(=O)N2CCOCC2)c1)c1ccccc1	i	i	0.0%	15.7%	0.1%
O=C(CSc1ccc(Cl)cc1)Nc1ccccc1N1CCN(C(=O)c2ccc(Cl)cc2)CC1	i	i	5.8%	23.1µM*	-0.2%
CCN(CC)S(=O)(=O)c1ccc(Cl)c(NC(=O)COC(=O)c2cccn2C)c1	14.6µM*	i	2.0%	14.6µM*	3.4%
Cn1nc(C(=O)NC2CCCC2)c2ccccc2c1=O	i	i	2.8%	?	-12.9%
CCOc1ccc(-c2nc(C#N)c(NCc3ccco3)o2)cc1	i	i	1.3%	-16.7%	-0.7%
CCOC(=O)c1c(N2C(=O)Nc3ccccc3N2O)sc2c1CCCC2	i	i	20.4%	-3.1%	-1.9%
CSc1ccc(CN(C)C(=O)CNC(=O)CNS(=O)(=O)c2ccc(C)c(C)c2)cc1	i	i	4.2%	-18.1%	-22.4%
Cc1c(C)c2ccc(OCC(=O)N3CCN(c4ccc(F)cc4)CC3)c(C)c2oc1=O	i	i	3.0%	-1.5%	3.8%
CC(C)Oc1ccc(/C=N/NC(N)=S)cc1	14.6µM*	?	?	?	?
Cc1cccc(NC(=O)CCSc2nnc(Cc3ccccc3)o2)c1	14.6µM*	i	0.6%	0.7%	-0.4%
Cc1cc(C)n(CCc2nc3c4ccccc4nc(N4CCN(c5cccc(C)c5C)CC4)n3n2)n1	i	i	nt	nt	nt
O=S1(=O)C=C(Sc2nnc(-c3ccccc3)o2)c2ccccc21	?	14.6µM*	?	16.4µM*	0.581µM*
O=C(Nc1ccccc1)N1CCSc2cc(Cl)ccc21	i	i	7.0%	?	-0.4%
Fc1ccc(CSc2nnc3ccccn23)c(Cl)c1	?	i	-2.8%	?	?
O=C1C=C(NC2=CC3OC(c4ccccc4)OCC3OC2=O)CCC1 (stereo unspecified)	?	?	?	13µM*	?
O=C1c2[nH]nc(-c3ccccc3O)c2C(c2cccc(Br)c2)N1Cc1ccncc1 (stereo unspecified)	?	2.59µM*	nt	nt	nt
